These results are taken from PubChem BioAssay (EPA / NIEHS).

One assay relates to NCBI gene 100848466. Kind of assay: NVS_NR_bPR: NovaScreen (NVS) Nuclear Receptor Binding Assay for bovine Progextron Receptor (PR) (AID 2283343).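 As to AC50: actives lower bound radioligand signal below DMSO meaning displacement of the label.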 In outline:
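Membranes from bovine uterus; radiolabelled ligand plus test chemical; 18 h; scintillation read-out. Activity = signal loss vs DMSO. Primary: 25 uM, duplicate; secondary: concentration series.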

Assay [1] addresses bovine Estrogen Receptor (ER), ESR1 (gene 407238) (UniProt P49884). In words: NVS_NR_bER: NovaScreen (NVS) Nuclear Receptor Binding Assay for bovine Estrogen Receptor (ER) (AID 2283345).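 Also: actives lower the bound radioligand count which means they displace the ER ligand.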 The essentials: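 Cell-free radioligand binding with receptor from bovine uterine membranes, read by scintillation counting 18 h after dosing. Loss of specific binding was scored against DMSO; primary screen at 25 uM in duplicate, actives then run as concentration series.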

For assay [2], the target named is Estrogen receptor (Homo sapiens) (UniProt P03372). Kind of assay: NVS_NR_hER: NovaScreen (NVS) Nuclear Receptor Binding Assay for human Estrogen Receptor (ER) (AID 2283348). The essentials:
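Scintillation signal from bound radioligand was measured 18 hours after chemical addition to cell-free MCF7 protein extracts, with DMSO as baseline. Activity was scored as signal loss; compounds ran first at 25 uM in duplicate.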

The target is the same in assay [3]. In words: OT_ER_ERaERa_1440: Odyssey Thera (OT) 24-hour HEK293T Protein-Complementation Assay for Estrogen Receptor-alpha/-alpha Homodimer (AID 2283349).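 Also: hits raise fluorescence above DMSO for agonists and antagonists alike.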 In outline:
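Protein-fragment complementation between two human ERα ligand-binding domains (aa 310-547) in stably transfected HEK293T cells was monitored after 24 h treatment, using fluorescence intensity relative to vehicle controls.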

Assay [4] has the same target. In words: OT_ER_ERaERa_0480: Odyssey Thera (OT) 8-hour HEK293T Protein-Complementation Assay for Estrogen Receptor-alpha/-alpha Homodimer (AID 2283351).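 Also: rise in fluorescence from reassembled reporter fragments on ERα LBD homodimer in nucleus or whole cell.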 The essentials:
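HEK293T, stable ERα LBD (aa 310-547) PCA homodimer; 8 h compound exposure; fluorescence intensity, laser scanning cytometer; positive fitting direction, DMSO baseline.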

The target of assay [5] is Estrogen receptor (Homo sapiens) + Estrogen receptor beta (Homo sapiens) (UniProt P03372+Q92731). Kind of assay: OT_ER_ERaERb_0480: Odyssey Thera (OT) 8-hour HEK293T Protein-Complementation Assay for Estrogen Receptor-alpha/-beta Heterodimer (AID 2283352). The essentials: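 Human HEK293T cells were treated for 8 hours and receptor heterodimerisation was detected through reconstitution of a fluorescent reporter split between ER-alpha and ER-beta ligand-binding domains. Activity was analysed as gain of signal against DMSO.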
Estrogen receptor (Homo sapiens) + Estrogen receptor beta (Homo sapiens), sequence (P03372 whole entry, looked up, the tested form may be a part): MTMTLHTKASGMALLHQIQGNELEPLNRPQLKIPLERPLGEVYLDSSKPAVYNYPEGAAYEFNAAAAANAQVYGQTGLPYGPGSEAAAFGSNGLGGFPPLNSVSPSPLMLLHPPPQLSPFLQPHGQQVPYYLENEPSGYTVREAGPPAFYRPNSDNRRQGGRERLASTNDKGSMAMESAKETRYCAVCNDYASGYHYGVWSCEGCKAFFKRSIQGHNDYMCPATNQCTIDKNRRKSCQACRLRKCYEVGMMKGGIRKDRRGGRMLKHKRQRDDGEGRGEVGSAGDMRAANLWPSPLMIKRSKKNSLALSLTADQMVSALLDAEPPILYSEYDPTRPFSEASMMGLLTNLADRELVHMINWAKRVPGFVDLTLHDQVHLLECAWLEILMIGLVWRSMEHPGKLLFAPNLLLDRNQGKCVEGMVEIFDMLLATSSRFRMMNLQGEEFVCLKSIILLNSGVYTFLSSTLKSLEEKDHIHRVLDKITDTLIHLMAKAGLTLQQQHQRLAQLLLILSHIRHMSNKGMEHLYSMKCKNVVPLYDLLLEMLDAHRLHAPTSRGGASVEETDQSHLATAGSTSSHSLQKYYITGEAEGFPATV
Estrogen receptor (Homo sapiens) + Estrogen receptor beta (Homo sapiens), sequence (Q92731 whole entry, looked up, the tested form may be a part): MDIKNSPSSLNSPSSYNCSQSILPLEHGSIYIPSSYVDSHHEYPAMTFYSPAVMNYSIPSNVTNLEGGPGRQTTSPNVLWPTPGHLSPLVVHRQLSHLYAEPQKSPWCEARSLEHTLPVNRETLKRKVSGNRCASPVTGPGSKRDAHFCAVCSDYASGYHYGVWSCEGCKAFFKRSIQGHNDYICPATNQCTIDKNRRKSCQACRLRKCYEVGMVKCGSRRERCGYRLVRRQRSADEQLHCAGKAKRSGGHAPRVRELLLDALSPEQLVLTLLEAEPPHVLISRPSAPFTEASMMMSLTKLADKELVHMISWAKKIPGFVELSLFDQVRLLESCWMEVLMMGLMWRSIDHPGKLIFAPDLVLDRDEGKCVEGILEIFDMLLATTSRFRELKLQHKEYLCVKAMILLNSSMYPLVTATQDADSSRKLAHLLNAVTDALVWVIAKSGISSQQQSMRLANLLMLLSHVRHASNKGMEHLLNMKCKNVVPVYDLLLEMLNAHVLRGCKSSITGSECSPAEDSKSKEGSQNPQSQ

Assay [6] addresses chimpanzee Androgen Receptor (AR), AR (gene 747460) (UniProt O97775). Kind of assay: NVS_NR_cAR: NovaScreen (NVS) Nuclear Receptor Binding Assay for chimpanzee Androgen Receptor (AR) (AID 2283346).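 Also: radioligand displacement from AR measured by scintillation counting in a cell-free assay; a loss of bound radioligand signal versus DMSO counts as binding.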 In outline: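 Cell-free competition binding with insect-cell (Sf9/Sf21) extracted chimpanzee AR; scintillation signal from lysate at 72 h. Screened in duplicate at 25 uM, then concentration-response for actives; fitting relative to DMSO.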

In assay [7] the test system is guinea pig Histamine Receptor (H2), gene 100729734. In words: NVS_GPCR_gH2: NovaScreen (NVS) G Protein-Coupled Receptor Assay for guinea pig Histamine Receptor (H2) (AID 2283342). The essentials: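 Radioligand displacement on guinea pig striatal membranes, 1 h after dosing, filter-based scintillation counting; loss of signal versus DMSO. Single-point screen at 25 uM in duplicate, then concentration-response up to 50 uM.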

The target in assay [8] is Bile acid receptor (Homo sapiens) (UniProt Q96RI1). Kind of assay: NVS_NR_hFXR_Agonist: NovaScreen (NVS) Nuclear Receptor Binding Assay for human Farnesoid X Receptor Agonism (FXR) (AID 2283347). In outline:
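Cell-free TR-FRET binding assay with extracted human FXR protein, agonist format, read 1 h after dosing. Primary screen at 25 uM single concentration in duplicate, actives retested in concentration series; gain of signal versus DMSO.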

Assay [9] has the same target. In words: NVS_NR_hFXR_Antagonist: NovaScreen (NVS) Nuclear Receptor Binding Assay for human Farnesoid X Receptor Antagonism (FXR) (AID 2283350). The essentials:
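Cell-free TR-FRET ligand-binding read-out on human FXR (NR1H4) in antagonist mode, measured 1 h after dosing. Primary screen in duplicate at 25 uM, actives retested in concentration series; signal loss scored versus DMSO.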

Values joined by “and” are separate entries in the source; they are usually repeats but may differ in a detail not shown here. Equal values may be shown once. Inconclusive results are not listed. Where a structure was tested more than once in an assay, its records may differ in their call. Active and inactive are the calls of the source. The calls were made as follows: active = hit-call score of the fitted dose curve at least 0.9, where 1 is the maximum; inconclusive = response in the unintended direction; inactive = score below 0.9.

bovine Estrogen Receptor (ER), ESR1 (gene 407238), sequence (P49884 whole entry, looked up): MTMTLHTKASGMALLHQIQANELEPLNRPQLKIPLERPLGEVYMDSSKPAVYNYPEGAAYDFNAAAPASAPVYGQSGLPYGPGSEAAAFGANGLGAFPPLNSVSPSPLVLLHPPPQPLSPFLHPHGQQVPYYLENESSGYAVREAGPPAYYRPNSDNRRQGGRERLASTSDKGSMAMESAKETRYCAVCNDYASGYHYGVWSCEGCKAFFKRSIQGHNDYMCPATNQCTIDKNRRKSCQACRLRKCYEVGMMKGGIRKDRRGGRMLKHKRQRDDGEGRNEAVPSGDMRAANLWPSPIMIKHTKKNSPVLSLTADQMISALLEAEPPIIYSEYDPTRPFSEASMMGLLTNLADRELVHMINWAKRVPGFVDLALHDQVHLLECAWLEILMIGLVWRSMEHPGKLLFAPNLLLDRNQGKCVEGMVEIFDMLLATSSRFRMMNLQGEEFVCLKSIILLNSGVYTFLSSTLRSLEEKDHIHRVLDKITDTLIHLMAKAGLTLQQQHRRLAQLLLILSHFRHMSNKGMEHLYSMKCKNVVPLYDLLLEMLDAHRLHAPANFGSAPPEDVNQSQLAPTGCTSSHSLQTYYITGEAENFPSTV
Estrogen receptor (Homo sapiens), sequence (P03372 whole entry, looked up): as the sequence (P03372 whole entry, looked up, the tested form may be a part) above
chimpanzee Androgen Receptor (AR), AR (gene 747460), sequence (O97775 whole entry, looked up): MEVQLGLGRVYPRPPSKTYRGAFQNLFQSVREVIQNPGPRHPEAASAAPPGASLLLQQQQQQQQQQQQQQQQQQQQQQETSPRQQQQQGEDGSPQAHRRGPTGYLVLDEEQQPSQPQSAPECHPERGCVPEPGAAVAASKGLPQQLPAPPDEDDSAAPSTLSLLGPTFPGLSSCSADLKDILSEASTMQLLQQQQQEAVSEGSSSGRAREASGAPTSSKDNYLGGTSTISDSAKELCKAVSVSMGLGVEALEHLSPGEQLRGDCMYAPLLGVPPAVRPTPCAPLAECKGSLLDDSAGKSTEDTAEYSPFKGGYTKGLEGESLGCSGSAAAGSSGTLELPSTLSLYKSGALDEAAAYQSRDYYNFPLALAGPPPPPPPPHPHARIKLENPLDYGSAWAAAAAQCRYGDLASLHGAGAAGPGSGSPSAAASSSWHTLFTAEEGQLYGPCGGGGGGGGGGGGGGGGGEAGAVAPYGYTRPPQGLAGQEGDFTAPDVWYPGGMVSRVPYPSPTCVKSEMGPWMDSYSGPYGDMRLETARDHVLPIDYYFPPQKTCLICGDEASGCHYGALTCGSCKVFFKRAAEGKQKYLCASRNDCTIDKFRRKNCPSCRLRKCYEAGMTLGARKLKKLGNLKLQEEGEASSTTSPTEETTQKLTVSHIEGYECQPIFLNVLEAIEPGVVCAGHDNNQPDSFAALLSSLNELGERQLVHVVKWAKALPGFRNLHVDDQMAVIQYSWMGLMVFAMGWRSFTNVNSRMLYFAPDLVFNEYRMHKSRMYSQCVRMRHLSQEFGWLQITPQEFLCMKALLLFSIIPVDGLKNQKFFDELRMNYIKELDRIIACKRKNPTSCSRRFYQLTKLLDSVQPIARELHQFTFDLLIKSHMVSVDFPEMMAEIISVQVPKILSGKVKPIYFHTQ
Bile acid receptor (Homo sapiens), sequence (Q96RI1 whole entry, looked up): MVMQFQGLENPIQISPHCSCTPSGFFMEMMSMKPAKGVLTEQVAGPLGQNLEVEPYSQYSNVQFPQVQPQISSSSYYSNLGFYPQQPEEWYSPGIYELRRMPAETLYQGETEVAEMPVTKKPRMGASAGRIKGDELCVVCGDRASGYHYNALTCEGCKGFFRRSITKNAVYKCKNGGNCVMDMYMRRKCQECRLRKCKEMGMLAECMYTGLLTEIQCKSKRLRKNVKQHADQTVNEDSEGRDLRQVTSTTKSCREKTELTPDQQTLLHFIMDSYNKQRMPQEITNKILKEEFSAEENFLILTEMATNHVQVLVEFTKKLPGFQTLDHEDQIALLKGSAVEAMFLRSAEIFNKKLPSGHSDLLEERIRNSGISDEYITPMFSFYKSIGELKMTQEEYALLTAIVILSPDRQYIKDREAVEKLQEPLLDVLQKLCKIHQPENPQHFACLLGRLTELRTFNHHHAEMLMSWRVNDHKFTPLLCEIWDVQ

Turning to `CO/C=C(/C(=O)OC)c1ccccc1Oc1cc(Oc2ccccc2C#N)ncn1`, the call (with NCBI gene 100848466; in assay [1]; in [2]; in assay [3]; in [4]) was inactive.

`Cc1c(F)c(F)c(COC(=O)C2C(/C=C(\Cl)C(F)(F)F)C2(C)C)c(F)c1F` (configuration not stated): the result in assay [1], in assay [2], in [3], in [4] and in assay [5] was inactive.

Usually AC50 stands for the concentration at which the activity in the assay is half-maximal. Take `CCCCC(CC)COC(=O)c1ccccc1C(=O)OCC(CC)CCCC` (configuration not stated): the outcome (with NCBI gene 100848466; in assay [1]; in [2]; in assay [4]) was inactive. Further, the AC50 was 66 µM (active) in [3] and 66.9 µM (active) in assay [5].

For the compound `OC(c1ccc(Cl)cc1)(c1cncnc1)c1ccccc1Cl` (configuration not stated), the call in assay [1], in assay [6], in [2], in assay [3] and in assay [4] was inactive. The AC50 in assay [5] is 11.9 µM (active).

With `CCCCOC(=O)c1ccccc1C(=O)OCCCC`, the compound was called inactive (in the assay with NCBI gene 100848466; in assay [1]; in assay [6]; in [2]). Further, the AC50 in assay [3] is 35.4 µM (active) and 46.5 µM (active) and 60 µM (active); in [4], 46.7 µM (active) and 37.4 µM (active) and 35.4 µM (active); in [5] it was 33.1 µM (active) and 25.9 µM (active) and 23.5 µM (active).

Take `CON(C)C(=O)Nc1ccc(Cl)c(Cl)c1`: the outcome (in the assay on NCBI gene 100848466; in assay [2]; in [3]; in [4]) was inactive. Besides, in [6], the half-maximal activity concentration (AC50) is 15.3 µM (active).

Turning to `C=CCC1=C(C)C(OC(=O)C2C(C=C(C)C)C2(C)C)CC1=O` (configuration not stated), the result in assay [7], in assay [1], in [6], in [8], in assay [2] and in assay [3] was inactive. Also, the call in assay [4] was inactive.

For `Cc1cc(Cl)ccc1OCC(=O)O`, the compound was called inactive in assay [1], in assay [2], in [3] and in [4].

Take `CC1COC(Cn2cncn2)(c2ccc(Oc3ccc(Cl)cc3)cc2Cl)O1` (configuration not stated): the call in assay [7], in assay [3] and in assay [4] was inactive.

For the compound `Oc1ccccc1-c1ccccc1`, the AC50 in the assay on NCBI gene 100848466 is 31.3 µM (active); in assay [6], 11.2 µM (active) and 25.5 µM (active); in [5] it was 66 µM (active). Also, the outcome in [3], in assay [4] and in assay [5] was inactive.

`CCCN(CCC)c1c([N+](=O)[O-])cc(S(N)(=O)=O)cc1[N+](=O)[O-]`: the call in assay [1], in assay [2], in assay [3], in [9] and in assay [4] was inactive. For the same compound, in [9], the concentration at half-maximal activity (AC50) was 26.4 µM (active).

Regarding `N#CC(CCc1ccc(Cl)cc1)(Cn1cncn1)c1ccccc1` (configuration not stated), the compound was classed as inactive in assay [7], in assay [3] and in assay [4].

On to `COc1ccc(C(c2ccc(OC)cc2)C(Cl)(Cl)Cl)cc1`, for which the outcome (in the assay with NCBI gene 100848466; in assay [1]; in assay [2]; in assay [9]) was inactive. In addition, the AC50 in assay [2] was 4.64 µM (active) and 5.49 µM (active) and 13.9 µM (active); in assay [3], 13.8 µM (active) and 21.6 µM (active) and 14.4 µM (active); in assay [4], 13 µM (active) and 12.5 µM (active) and 10.8 µM (active); in assay [5], 4.23 µM (active) and 12.5 µM (active) and 9.58 µM (active).

With `CCCCNC(=O)OCC#CI`, the result (in [7]; with NCBI gene 100848466; in assay [1]; in assay [2]; in assay [3]; in [4]) was inactive.

Consider `N#Cc1cc(Br)c(O)c(Br)c1`, for which the compound was called inactive in [1], in assay [2], in [3], in assay [9] and in assay [4].

For `CCCC1COC(Cn2cncn2)(c2ccc(Cl)cc2Cl)O1` (configuration not stated), the compound was classed as inactive in [7], in assay [3] and in assay [4]. Further, the AC50 is 17.9 µM (active) in the assay on NCBI gene 100848466 and 9.99 µM (active) in [6].

As for `C=CC1(C)OC(=O)N(c2cc(Cl)cc(Cl)c2)C1=O` (configuration not stated), the outcome (in the assay on NCBI gene 100848466; in assay [1]; in assay [6]; in [2]; in [3]; in assay [4]) was inactive. For the same compound, the result in [5] was inactive.

As to `CNC(=O)ON=CC(C)(C)SC`, the call (in the assay on NCBI gene 100848466; in assay [3]; in assay [4]) was inactive.

With `C#CCOS(=O)OC1CCCCC1Oc1ccc(C(C)(C)C)cc1` (configuration not stated), the result (with NCBI gene 100848466; in assay [3]; in [9]; in assay [4]; in assay [5]) was inactive.
